# PLK1 PBD inh: PLK1 (human) polo-box domain binding inhibition; P53350; Potency, µM, without a hit: max response, negative = inhibition, hits mostly inhibitors; actives 2.8% (n = 360,000); Plk1 PBD binding of FITC phosphopeptide, fluorescence polarization; also: potency is read from the fitted curve at half-maximal effect; series mostly up to about 57 µM; nearly all actives have a fitted effect of over 65% in size
# Target sequence (P53350 whole entry, looked up, the tested form may be a part): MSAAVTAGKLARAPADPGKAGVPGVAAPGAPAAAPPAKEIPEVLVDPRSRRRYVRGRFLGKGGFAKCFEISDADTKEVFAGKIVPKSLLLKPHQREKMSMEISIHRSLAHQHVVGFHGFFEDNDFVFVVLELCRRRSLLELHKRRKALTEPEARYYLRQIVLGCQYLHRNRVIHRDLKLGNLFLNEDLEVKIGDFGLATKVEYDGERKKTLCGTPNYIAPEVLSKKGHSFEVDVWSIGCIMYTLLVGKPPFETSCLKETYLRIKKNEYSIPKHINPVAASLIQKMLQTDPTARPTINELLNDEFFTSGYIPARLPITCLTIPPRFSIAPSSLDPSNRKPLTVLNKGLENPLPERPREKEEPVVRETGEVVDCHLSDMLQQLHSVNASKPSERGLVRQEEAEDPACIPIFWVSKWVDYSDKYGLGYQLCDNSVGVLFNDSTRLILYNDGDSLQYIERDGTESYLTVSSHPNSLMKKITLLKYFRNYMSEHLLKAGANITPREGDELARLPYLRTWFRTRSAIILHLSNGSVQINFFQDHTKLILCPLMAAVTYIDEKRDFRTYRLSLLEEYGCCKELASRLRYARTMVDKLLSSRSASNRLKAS
# Sfp PPTase inh: Sfp phosphopantetheinyl transferase inhibition | Q9F4F7 | Potency, µM, inactives show largest response in the series, negative = inhibition, actives largely listed as inhibitors | Biochemical Sfp PPTase activity, qHTS | AID 1490 | actives 3.5% (n = 310,000);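 also: the enzyme is Sfp with the accession as filed and its product quenches rhodamine fluorescence; potency is read from the fitted curve at half-maximal effect; 0% = enzyme reaction without inhibitor and -100% = no enzyme wells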
#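 Buffer: 50 mM Hepes-Na pH 7.6, 10 mM MgCl2, 0.01% Nonidet P-40, 0.01% BSA. Enzyme 15 nM, pre-exposed to compound 15 min; substrates then added and fluorescence change tracked over 30 min.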
# G9a inh: blocks human histone lysine methyltransferase G9a; Potency, µM (highest dose often 102 µM), inactives show at the highest dose activity, negative = inhibition, usual class: inhibitors; Q96KQ7; G9a H3K9 monomethylation, AlphaScreen, 2 h; AID 504332; actives 8.8% (n = 350,000); also: potency is read from the fitted curve at half-maximal effect; nearly all actives have a fitted effect of over 75% in size
#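 Using a bead-based AlphaScreen, monomethylated H3K9 product from 2 h room-temperature reactions (G9a 20 nM, peptide 500 nM, SAM 20 uM) was detected with 0.5 ug/mL rabbit anti-H3K9me1 antibody.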
# VDR inhibitor: inhibitors of human vitamin D receptor; P11473; VDR-SRC2-3 peptide fluorescence polarization, 2 h; Potency, µM, for inactives: max response, negative = inhibition, most hits filed as inhibitors; actives 0.93% (n = 400,000); AID 504847; also: potency is read from the fitted curve at half-maximal effect
#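 FP read-out; VDR + SRC2-3 coactivator peptide; 23 nl compound by pintool; 2 h RT incubation; reagents held at 4 deg C, protected from light.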
# CCT modulator: modulators of cytosolic chaperonin (CCT/TRiC) activity. actives 0.3% (n = 360,000). AID 651819. purified chaperonin ATPase assay, HTRF ADP detection, 30 min. activity change, % (no concentration beside the values), hits read low; in the data active = activity change below about -30%
#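 TRiC at 40 or 20 nM final (batch-dependent) in 30 mM Tris pH 7.4, 100 mM KCl, 5 mM MgCl2, 1 mM DTT, with compound at single 76 uM and 10 uM ATP, 30 min at 37 deg C. ADP detected by HTRF Transcreener, 665/615 ratio.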
# MmCpn inh: inhibitors of Methanococcus maripaludis chaperonin TRiC (MmCpn); purified Mm-Cpn ATPase, ADP Transcreener TR-FRET; Potency, µM (titrated, usually from 76.9 µM), inactives show top-dose activity, negative = inhibition, actives largely listed as inhibitors; actives 0.031% (n = 330,000); AID 504842; also: potency is read from the fitted curve at half-maximal effect; nearly all actives have a fitted effect of over 80% in size
#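 ATP (10 uM final) was added to archaeal chaperonin (25 nM final) after 10 min exposure to test compound at 37°C; after 30 min further incubation, ADP was detected by competitive TR-FRET.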
# Active calls of the source: *; ? = inconclusive; / = no result given; [ ] = dose if it differs, or a comment. Most compounds without a hit are left out; they make up all but 10% or so of the library. Unless noted, calls follow the shape of the dose curve; as a rule, active = well fitted curve in the direction sought with a large enough effect; inconclusive = small, poorly fitted or top-dose-only effect, or another doubt; inactive = no such curve, though single readings can be large; an effect the other way counts as inactive or inconclusive. Unless noted, % is scaled to controls: 0 for no effect and ±100 for the full control effect.
SMILES,PLK1 PBD inh,Sfp PPTase inh,G9a inh,VDR inhibitor,CCT modulator,MmCpn inh
CCOc1ccc(CCNC(=O)c2sc3ncccc3c2-n2c(C)ccc2C)cc1,/,/,-35%[59 µM],9%,/,/
CC(Sc1nc(N)cc(N)n1)C(=O)NCC1CCCO1 (stereo unspecified),2%,/,9%[12.7 µM],0%,1,1%
Cc1cc(Sc2ncnc(N)c2[N+](=O)[O-])ncn1,?,50µM*,-3%[12.7 µM],?,-1,-1%
N#CCCN1CCN(C(=S)c2ccc(-c3ccc(Cl)c(Cl)c3)o2)CC1,11µM*,50µM*,?,-11%,-2,-14%
CCCNC(=O)COC(=O)/C=C/c1ccco1,-9%,?,-38%[59 µM],4%,0,1%
Cc1cc(NC(=O)c2ccc3c(c2)N(Cc2cccc(Cl)c2)C(=O)c2ccccc2S3(=O)=O)ccc1Br,/,/,-42%[59 µM],9%,/,/
O=S(=O)(CCc1ccccc1)c1nnnn1C1CCCCC1,/,13%,/,-3%,/,/
COCC(C)n1c(C)cc(C(=O)CSc2nc(C)c(C)c(C)n2)c1C (stereo unspecified),-18%,?,-33%[12.7 µM],-5%,1,1%
O=C1/C(=C/c2cccs2)SC(=S)N1c1ccccc1,0%,11%,21%[59 µM],10%,0,0%
O=C(NC1CCN(Cc2ccccc2)CC1)C12CC3CC(CC(C3)C1)C2,-2%,4%,1%[59 µM],-15%,-1,1%
COC(=O)c1ccccc1NC(=O)CSc1ncccn1,-7%,18%,-4%,10%,0,0%
COCC(=O)N(Cc1cc2ccc(C)cc2[nH]c1=O)c1ccccc1C,-9%,29%,-7%,6%,2,0%
Cc1ccc(-c2nc(SCC(=O)NCCN3C(=O)CSC3=O)[nH]c2-c2ccc(C)cc2)cc1,/,-10%,45µM*,/,/,-3%
COc1ccc(Cn2c(SCC(=O)NCc3ccc(Cl)cc3)nc3ccsc3c2=O)cc1,/,/,0%[59 µM],0%,/,/
O=C(c1ccc(CSc2nc3ccncc3[nH]2)cc1)N1CCCCC1,2%,-22%,25µM*,-9%,-3,1%
Oc1ccc2ccccc2c1/C=N/Nc1ccccc1,?,-14%,7.1µM*,-12%,-2,0%
O=Nc1c(-c2c(O)[nH]c3ccccc23)[nH]c2ccccc12,/,-28%,8.9µM*,-8%,/,/
Oc1c(Br)cc(/C=N/n2c(-c3ccccc3)n[nH]c2=S)cc1Br,?,-19%,1.3µM*,?,-4,-2%
COc1ccc(Cn2c(=O)[nH]c3cc(C(=O)NCCCN4CCCC4=O)ccc3c2=O)cc1,0%,0%,8%[2.33 µM],28%,1,0%
CC1(C)CC(=O)C/C(=N/Nc2nc3ccccc3s2)C1,-19%,1%,50µM*,?,0,-10%
CCOC(=O)c1c(C)[nH]c(C)c1C(=O)CN1C(=O)NC2(CCCCCC2)C1=O,-6%,/,22µM*,-1%,-5,3%
c1ccc(-c2n[nH]c(-c3ccccc3)c2-c2nc3ccccc3[nH]2)cc1,27µM*,14%,9%[12.7 µM],?,-2,-2%
COc1cc(Cl)c(C)cc1NC(=O)CNC(=O)Cn1ccc2ccccc2c1=O,/,/,3%[59 µM],-5%,/,/
Cc1oc2c(C)c3oc(=O)c(CCC(=O)N4CCCCC4)c(C)c3cc2c1C,/,/,-2%[59 µM],7%,/,/
C/C(=N\Nc1nc2ccccc2[nH]1)c1cc2ccccc2o1,-11%,?,45µM*,3%,-1,-2%
SMILES,PLK1 PBD inh,Sfp PPTase inh,G9a inh,VDR inhibitor,CCT modulator,MmCpn inh
COc1ccc(-c2cc(C3C4C=CCC(C)C4C(=O)N3Cc3ccccc3)ccc2F)cc1 (stereo unspecified),/,-19%,/,-15%,/,/
Cc1ccccc1NC(=O)CSC(N)=O,?,14µM*,?,25µM*,-3,0%
Cc1ccc(OCCOCCN2CCN(C)CC2)c([N+](=O)[O-])c1,-8%,79µM*,/,-16%,-2,-2%
CCN1/C(=C2\C(=O)N(C)C(=S)N2c2ccccc2)C=Cc2ccccc21,-20%,89µM*,-140%[59 µM],9%,-4,-2%
CCOc1cccc(C(=O)N(Cc2ccc(C)o2)C2CCS(=O)(=O)C2)c1 (stereo unspecified),/,/,-17%[59 µM],4%,/,/
CSc1nncc(/C(C)=N/O)n1,-13%,17%,1%[59 µM],-6%,-57*,0%
CCCc1nnc(NC(=O)CN2C(=O)c3ccccc3C2=O)s1,-11%,-11%,9%[12.7 µM],8%,-4,?
CCn1c(-c2ccccc2)csc1=Nc1ccc(O)cc1,-6%,-25%,3.5µM*,-7%,-3,-1%
O=C(OCC(=O)N1CCc2ccccc21)c1c2c(nc3ccccc13)CCCC2,-2%,11%,?,-26%,-1,-2%
O=c1c2ccccc2n(Cc2ccccc2F)c(=O)n1Cc1ccccc1F,0%,-5%,1%,40%,0,-3%
O=C(CSc1ccc2nnc(-c3ccc(Cl)cc3)n2n1)N1CCc2ccccc21,?,5%,7.9µM*,7%,-4,-3%
Cc1cc(C)c(Cn2c(=O)n(CCCCC(=O)NCc3ccccc3Cl)c(=O)c3ccccc32)c(C)c1,/,/,-42%[59 µM],-8%,/,/
COc1ccc(Nc2ncc3c(n2)CCN(Cc2cc(Br)cs2)C3)c(OC)c1,/,/,-36%[12.7 µM],8%,/,/
CN(C)c1ncc2nc(-c3ccc(F)cc3)c(=O)n(C3CC3)c2n1,/,6%,-12%[12.7 µM],-19%,/,/
COc1ccc(CNCc2ccc(C(F)(F)F)cc2)cc1OC,-10%,-4%,79µM*,-25%,0,-1%
COc1ccc(/C=N/NC(=O)CN2CCCCCCC2)c(C)c1C,-15%,-2%,8.9µM*,32%,-2,0%
COCCN(C(=O)COC(=O)c1ccccc1NCc1ccco1)c1c(N)n(Cc2ccccc2)c(=O)[nH]c1=O,-1%,/,79µM*,0%,2,-10%
c1ccc(-c2nc(Sc3ncnc4c3cnn4-c3ccccc3)n[nH]2)cc1,/,20%,32µM*,/,/,-2%
CC1(C)CC(c2nc(-c3ccc(Br)cc3)cs2)CCS1 (stereo unspecified),3.8µM*,-3%,26%[59 µM],?,-3,-1%
CCOc1ccccc1C(=O)Oc1c(S(=O)(=O)c2ccc(C)cc2)c(C)nn1-c1ccccc1,/,/,?,-16%,/,/
Cc1cc(C(=O)c2ccc(Cl)cc2)c(NC(=O)CCl)s1,-16%,-16%,?,-15%,0,0%
CCCc1nc2sc3c(c2c(=O)[nH]1)CCCC3,27µM*,-3%,/,79µM*,-1,3%
Cc1ccc(S(=O)(=O)SC/C=C/CSS(=O)(=O)c2ccc(C)cc2)cc1,2.7µM*,/,/,45µM*,-1,/
O=C1Cc2cc(NS(=O)(=O)c3ccc([N+](=O)[O-])cc3)cc3c2N1CCC3,-13%,/,45µM*,-5%,0,0%
Cc1ccc(OCC(=O)N(Cc2ccco2)Cc2ccco2)cc1C,/,/,?,2%,/,/

# Screens as filed in PubChem BioAssay.
